Bioassay records as filed in PubChem.
The full list was thinned out, with hits kept by preference.
Pf Dd2 growth: blocks in vitro growth of P. falciparum Dd2. actives 4.3% (n = 120,000). Potency, µM (series often up to 28.9 µM), most hits filed as inhibitors. P. falciparum Dd2 growth, SYBR Green, 72 h. AID 1347417; active = well fitted inhibition curve with a large enough effect; also: nearly all actives have a fitted effect of over 65% in size
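Readout: SYBR Green fluorescence, 485 nm excitation, 535 nm emission, after ~16 h lysis at 37C. Before that, Dd2-infected red cells (2.5% hematocrit) grew 72 h with compound, 29 uM top final concentration.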
Each line names hits and unclear results; the compound was inactive in the other large screens.

Cc1ccc(C(=O)CSc2nc3cc(C(=O)NC4CCCC4)ccc3c(=O)n2CC2CCCO2)cc1 (stereo not drawn)	none
O=C(c1nc(-c2ccc(F)cc2)c2ccccn12)N1CCOCC1	none
CC(C)N1C(=O)C2(CCCCC2)C1C(=O)NCc1cc(F)cc(F)c1 (stereo not drawn)	none
CNc1cc(C2CC(NC(=O)COc3ccc(Cl)cc3C)C2)nc(N)n1 (stereo not drawn)	Pf Dd2 growth 7.9µM
COc1cccc(CN2CC[C@@]3(O)CCNC[C@H]3C2)c1OCCCn1ccnc1	Pf Dd2 growth 3.98µM
OC1CC(c2cc(NCCOCc3ccc(Cl)cc3)ncn2)C1 (stereo not drawn)	none
CCOc1ccc2c(n1)CCN(C(=O)c1ccoc1)C2	none
CCC1Oc2ccc(NC(=O)c3ccccc3F)cc2CN(CCc2ccc(OC)c(OC)c2)C1=O (stereo not drawn)	Pf Dd2 growth 1.8µM
COCC(=O)NC[C@H]1CCN(C2CCSCC2)C[C@H]1N(C)C	none
Cc1c2cnn(-c3ccccc3)c(=O)c2c(C)n1CC(=O)N1CCN(c2cccc(Cl)c2)CC1	none
O=C(NC1CCN(Cc2ccccc2)CC1)c1ccc(Cn2c(=O)c3ccccc3n(Cc3ccc(Cl)cc3)c2=O)cc1	Pf Dd2 growth 5.01µM
Cc1ccccc1-n1nc(C)c2c1NC(=O)CSC2c1ccc(Cl)cc1 (stereo not drawn)	none
CCn1c(=O)c2cc(C(=O)NCCCN3CCC(C)CC3)sc2c2ccccc21	none
Oc1ccc(-c2nc(C3CC3)nc3c2CN(Cc2ccsc2)CC3)cc1	Pf Dd2 growth 7.1µM
c1ccc(-n2cc(CN3CCCC3c3nc4ccccc4s3)nn2)cc1 (stereo not drawn)	none
COc1ccc(C(=O)N[C@@H]2CCC[C@@H]2C(=O)N2CCCC2)cc1	none
Clc1ccc(CCNc2nc3ccccc3c3nc(-c4ccccc4)nn23)cc1	none
Cc1nc2c(c(-c3ccc(O)cc3)n1)CN(Cc1cccc3ccccc13)CC2	none
O=C(NC1CCN(Cc2ccccc2)CC1)c1ccc(Cn2c(=O)c3ccccc3n(Cc3ccccc3)c2=O)cc1	none
CCOC(=O)C[C@@H]1C[C@@H](C(C)C)[C@H](CNC(=O)c2ccc(F)cc2)C=C1C	Pf Dd2 growth 11.2µM
COc1ccccc1CNc1nc2ccccc2c2nc(-c3cccc(C)c3)nn12	none
CCCNC(=O)C1COC2(CCN(C(=O)c3ccc(F)cc3)CC2)N1C(=O)c1ccccc1 (stereo not drawn)	none
Cc1ccc(NC(=O)C2CCC(CNS(=O)(=O)c3cccc4nsnc34)CC2)c(C)c1 (stereo not drawn)	none
CN1CCN(C(=O)c2ccc3c(c2)N(Cc2c(F)cccc2Cl)C(=O)c2ccccc2S3)CC1	Pf Dd2 growth 0.199µM
CCCOc1ccc(CN2CCc3nc(N(C)C)[nH]c(=O)c3CC2)cc1OC	none
Cc1cc(S(=O)(=O)N2CCC(N(C(=O)C3CC3)C3CCOCC3)CC2)ccc1Cl	none
COc1ccccc1NC(=O)N1CC[C@@H](CC(=O)O)[C@@H](CC2=NCCc3cc(F)ccc32)C1	none
CCn1cc(S(=O)(=O)NCCc2noc(COC)n2)cn1	none
COCC1CN(C(C)=O)CC12CCN(S(=O)(=O)c1ccc(F)cc1)CC2 (stereo not drawn)	none
Cc1noc(C)c1-c1cc2cc(C(C)C)oc2c(NC2CCN(C)CC2)n1	Pf Dd2 growth 10µM
COc1cccc(OC)c1C(=O)Nc1nc2c(s1)CCc1ccccc1-2	none
COc1cccc(S(=O)(=O)N2CC(n3cc(C(=O)NCc4ccccc4)nn3)C2)c1	none
COC1CCC12CCN(C(=O)Nc1ccccc1F)CC2 (stereo not drawn)	none
COc1cc(OC)cc(-c2nc(C3CC(=O)N(c4ccc(F)c(Cl)c4)C3)no2)c1 (stereo not drawn)	none
CCOc1ccc(NC(=O)N2CC(c3nnc(-c4ccncc4)o3)C3(CCOCC3)C2)cc1 (stereo not drawn)	none
CCN1CCN(C(=O)Cn2ncc3c4ccccc4n(Cc4ccccc4F)c3c2=O)CC1	Pf Dd2 growth 11µM
Cc1ccccc1Cn1c2ccccc2c2cnn(CC(=O)NCCc3ccc(Cl)cc3)c(=O)c21	none
Cc1ccsc1C(=O)NCCc1noc(-c2ccccc2)n1	none
CCN(CC)C(=O)C(NC(=O)c1ccc(OC)cc1)C1CCN(C(C)=O)CC1 (stereo not drawn)	none
O=C(C1CC1)N1CCCCCCn2c(nnc2-c2ccc(F)cc2)CC1	none
CSc1cccc(NC(=O)Cn2nc3n(c2=O)CCCCC3)c1	none
CCOC(=O)c1[nH]c(C)c(CCC(=O)N2CCN(c3cccc(C)c3C)CC2)c1C	Pf Dd2 growth 0.355µM
Cc1cccc(NC(=O)C2CCN(c3nnc(-n4c(C)ccc4C)s3)CC2)c1C	none
COc1cccc(N2CCN(c3ncnc4onc(-c5ccc(Cl)cc5)c34)CC2)c1	none
COCCOc1ccc2c(n1)CCN(C(=O)c1ccccc1C)C2	none
CC(C)CC(=O)N1CCC(N2CC(OCC3CC3)C23CCOCC3)CC1 (stereo not drawn)	none
CCCC(=O)Nc1nc2c(s1)CC(C(C)(C)C)CC2 (stereo not drawn)	Pf Dd2 growth 13µM
CCc1ccc(NC(=O)CSc2nc(-c3ccccc3)no2)cc1	Pf Dd2 growth 2.51µM
Cc1ccc(C(=O)N2CCN(c3cc(-c4cccs4)[nH]n3)CC2)c(C)c1	none
Cc1ncncc1C(=O)N1CCOC(CC(c2ccccc2)c2ccccc2)C1 (stereo not drawn)	none
CC(=O)Nc1cc(-c2cc(C(=O)NCc3cccnc3)c3c(c2)N(C)CCO3)ccn1	none
Cc1cnc(C(=O)N(C)C2CCc3nn(CC4CC4)c(=O)n3CC2)cn1 (stereo not drawn)	none
Cc1ccc(CSc2nnc(-n3c(=O)c(C#N)cc4c(=O)n5cc(C)ccc5nc43)s2)cc1	none
Cc1noc(C)c1-c1cc2cc(C(C)C)oc2c(Nc2ccn(C)n2)n1	none
Cc1nn2c(c1-c1ccccc1Oc1ccccc1)N(Cc1cccc(C#N)c1)CCC2	none
CN(C)c1ccc(-c2nnnn2[C@H]2CO[C@H]3[C@@H]2OC[C@H]3OC(=O)Nc2ccc(Oc3ccccc3)cc2)cc1	none
O=C1CCN(S(=O)(=O)c2ccccc2)CCCN(C(=O)c2ccncc2)CCN1	none
O=C(Nc1cccc(-c2nc3cc(Cl)ccc3o2)c1)c1cc([N+](=O)[O-])ccc1N1CCOCC1	none
Cc1ccc(NCc2ccccc2-c2nnc(-c3ccccc3Cl)o2)cc1Cl	none
CN(Cc1ccc(CN2CCCC(O)(CO)C2)o1)S(C)(=O)=O (stereo not drawn)	none
CCOc1ccc(-c2c(C)nn3c(C)c(C(=O)Nc4cccc(Cl)c4C)cnc23)cc1OCC	none
CC(C)CCN1CCC(N2CCN(C(=O)C3CC3)CC2)C1=O (stereo not drawn)	none
Cc1ccc(C(C)C)c(OCC(=O)NCC2(N(C)C)CCCCC2)c1	Pf Dd2 growth 2.82µM
COCC(=O)NC1CCC12CCN(Cc1ccc(C)o1)CC2 (stereo not drawn)	none
O=C(NCCc1ccccc1)c1ccc2c(c1)N(Cc1ccccc1F)C(=O)c1ccccc1S2=O (stereo not drawn)	none
O=C(Cc1cccnc1)N1CCC(N2CC(OCC3CC3)C23CCCCC3)CC1 (stereo not drawn)	Pf Dd2 growth 7.9µM
CCN1CCN(CCCNC(=O)c2cc3c(=O)n(C)c4ccccc4c3s2)CC1	Pf Dd2 growth 3.16µM
